# Reference: PubChem BioAssay (Tox21)
# Values joined by “and” are separate entries in the source; they are usually repeats but may differ in a detail not shown here. Equal entries are not always repeated. Active and inactive are the calls of the source. Entries that show only a call come without a potency. Calls come from the whole dose curve. Residues, ends and D or L forms follow the SMILES beside them.
# Target: Estrogen receptor (Homo sapiens) (UniProt P03372)
# Experiment: qHTS assay to identify small molecule agonists of the estrogen receptor alpha (ER-alpha) signaling pathway in the presence of an antagonist (AID 1259383); note: nearly all actives have a fitted effect of over 15% in size
# Details: VM7Luc4E2 cells, ERE-luciferase, +ICI-182,780, 22 h; series mostly up to 92.4 µM
# From the text: National Center for Advancing Translational Sciences [NCATS] NIH Chemical Genomics Center [NCGC] U.S. Environmental Protection Agency [EPA] National Institutes of Environmental Health Sciences [NIEHS] National Toxicology Program [NTP] Assay overview: Estrogen receptor (ER), a member of nuclear hormone receptor plays an important role in development, metabolic homeostasis and reproduction. Two subtypes of ER, ER-alpha and ER-beta, have similar expression patterns with some uniqueness in both types. Endocrine disrupting chemicals (EDCs) and their interactions with steroid hormone receptors like ER causes disruption of normal endocrine function. Therefore, it is important to understand the effect of environmental chemicals in ER signaling pathway. For identifying ER agonists, VM7Luc4E2 cell line has been used in the current assay. VM7Luc4E2 cell line (provided by Denison MS, University of California) endogenously expresses full-length ER-alpha and is stably transfected with a plasmid containing four estrogen responsive elements (ERE) upstream of a luciferase reporter gene. This current screening for measuring luciferase reporter gene activity using VM7Luc4E2 cells against Tox21 10K library collection is a confirmation study on agonist mode screening in presence of ER-antagonist (ICI-182,780) at 10.0nM final concentration.
# Assay Protocol Summary: VM7Luc4E2 cells were cultured in phenol red free assay medium containing 10% charcoal stripped FBS for 5 days prior to the assay. The cells were dispensed at 4,000 cells in 4uL of assay medium per well into white wall/solid-bottom 1536-well plates (Corning Life Sciences, Corning, NY) using a Multidrop Combi (Thermo Fisher Scientific Inc., Waltham, MA) dispenser. After the assay plates were incubated at 37C and 5% CO2 for 24hr, 1uL of 10.0nM (final concentration) ICI-182,780 or assay buffer was added using two separate tips of Flying Reagent Dispenser (FRD, Aurora Discovery, San Diego, CA). Then 23nL of compounds dissolved in DMSO at 15 concentrations and positive controls or DMSO only was transferred to the assay plates by a Pintool station (Wako, San Diego, CA). The assay plates were incubated at 37C and 5% CO2 for 22hr. For luciferase read, 4uL/well ONE-Glo reagent (Promega Corporation, Madison, WI) was added to each well using FRD and after 30min incubation at room temperature, luminescence signal was measured on ViewLux plate reader (PerkinElmer, Shelton, CT).
# Potency is the fitted concentration of half-maximal effect.
# Sequence of Estrogen receptor (Homo sapiens) (P03372 whole entry, looked up): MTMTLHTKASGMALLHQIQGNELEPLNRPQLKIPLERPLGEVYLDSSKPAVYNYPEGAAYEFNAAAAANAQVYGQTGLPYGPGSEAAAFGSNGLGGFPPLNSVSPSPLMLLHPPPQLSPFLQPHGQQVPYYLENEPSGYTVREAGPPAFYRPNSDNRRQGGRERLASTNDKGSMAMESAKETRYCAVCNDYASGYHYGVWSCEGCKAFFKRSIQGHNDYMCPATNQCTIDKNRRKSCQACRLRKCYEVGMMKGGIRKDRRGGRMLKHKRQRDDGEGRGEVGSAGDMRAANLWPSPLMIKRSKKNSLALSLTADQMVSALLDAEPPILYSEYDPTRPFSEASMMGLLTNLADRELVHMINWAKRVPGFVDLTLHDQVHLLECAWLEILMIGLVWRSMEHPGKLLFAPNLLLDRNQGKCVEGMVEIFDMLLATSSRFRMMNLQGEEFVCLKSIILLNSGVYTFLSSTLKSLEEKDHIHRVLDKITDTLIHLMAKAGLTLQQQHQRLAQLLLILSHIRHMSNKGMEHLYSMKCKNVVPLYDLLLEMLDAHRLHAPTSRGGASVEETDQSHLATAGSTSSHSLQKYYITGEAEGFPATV
row,Compound,Potency
1,NC(=O)c1ccccc1O,inactive
2,Cc1noc(NS(=O)(=O)c2ccc(N)cc2)c1C,inactive
3,CCCC(CCC)C(=O)O,inactive
4,Cn1cc[nH]c1=S,inactive
5,C[C@]12C=CC(=O)C=C1CC[C@@H]1[C@@H]2[C@@H](O)C[C@@]2(C)[C@H]1CC[C@]2(O)C(=O)CO,inactive
6,Cc1cn([C@H]2C[C@H](N=[N+]=[N-])[C@@H](CO)O2)c(=O)[nH]c1=O,inactive
7,Nc1ccc(O)c(C(=O)O)c1,inactive
8,NC(=O)c1cnccn1,inactive
9,CC(C)(Oc1ccc(C2CC2(Cl)Cl)cc1)C(=O)O (stereo not given),inactive
10,Oc1ccc(/C=C/c2cc(O)cc(O)c2)cc1,4.37 µM (active) and 8.63 µM (active) and 13.3 µM (active)
11,O=C1CN(/N=C/c2ccc([N+](=O)[O-])o2)C(=O)N1,inactive
12,O=C(O)CCCCC(=O)O,inactive
13,NNC(=O)c1ccncc1,inactive
14,CCCCC1C(=O)N(c2ccccc2)N(c2ccccc2)C1=O,inactive
15,O=C(O)CCC(=O)O,inactive
16,Cc1cc(=O)n(-c2ccccc2)n1C,inactive
17,O=c1ccc2ccccc2o1,inactive
18,CCCCC(CC)COC(=O)/C=C/c1ccc(OC)cc1 (stereo not given),inactive
19,Cc1ccc(C)c(OCCCC(C)(C)C(=O)O)c1,inactive
20,Cc1ccc(S(=O)(=O)NC(=O)NN2CCCCCC2)cc1,inactive

row,Compound,Potency
1,NS(=O)(=O)c1cc(C(=O)O)c(NCc2ccco2)cc1Cl,inactive
2,CC1(C)[C@@H]2CC[C@@]1(C)C(=O)C2,inactive
3,O=C(O)CS,inactive
4,COc1ccc2[nH]cc(CCNC(C)=O)c2c1,inactive
5,Nc1ccn([C@H]2CC[C@@H](CO)O2)c(=O)n1,inactive
6,NC(N)=O,inactive
7,N=C(N)c1ccc(OCCCCCOc2ccc(C(=N)N)cc2)cc1,inactive
8,Nc1ccc(S(=O)(=O)c2ccc(N)cc2)cc1,inactive
9,CC(O)C(=O)O (stereo not given),inactive
10,Cc1cc(=O)[nH]c(=S)[nH]1,inactive
11,CC(=O)Nc1nnc(S(N)(=O)=O)s1,inactive
12,Cc1ccccc1C(OCCN(C)C)c1ccccc1 (stereo not given),inactive
13,COC(=O)[C@H](Cc1ccccc1)NC(=O)[C@@H](N)CC(=O)O (H-Asp-Phe-OMe),inactive
14,CCCC(O)C(CC)CO (stereo not given),inactive
15,NC(N)=NC(=O)c1nc(Cl)c(N)nc1N,inactive
16,Cn1c(=O)c2[nH]cnc2n(C)c1=O,inactive
17,CC(O)CO (stereo not given),inactive
18,O=C(O)c1[nH]n(-c2ccc(S(=O)(=O)O)cc2)c(=O)c1N=Nc1ccc(S(=O)(=O)O)cc1,inactive
19,Nc1ccc(S(=O)(=O)Nc2nccs2)cc1,inactive
20,CC(=O)NS(=O)(=O)c1ccc(N)cc1,inactive
